# Measurements: PubChem BioAssay (NCI)
# The panel holds about 83,000 compounds, 20% with a hit somewhere; the sample as a whole holds those more often.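 Growth was measured after 48 h exposure to one concentration of compound in 96-well plates. Values under 10 count as active.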 Active and inactive are the calls of the source.
# System: OVCAR-4 ovarian
# Experiment: NCI-60 one-dose screen, 48 h (100 = growth as untreated, 0 = no growth, -100 = all killed)
# Conditions: 10 µM unless noted
row,SMILES,growth
1,COc1cc2c3c(c4c5ccccc5[nH]c4c2c(OC)c1OC)C(=O)N(O)C3=O,56.6% (inactive)
2,Cc1cc2nc3c4cc(O)ccc4n(CCN(C)C)c3nc2cc1C,4.91% (active)
3,Cc1csc(Nc2nc(-c3ccc(Cl)cc3)nc(C(Cl)(Cl)Cl)n2)n1,95.5% (inactive)
4,COc1cc(-c2c(C#N)c(-c3cccs3)nc3c2c(-c2ccccc2)nn3-c2ccccc2)ccc1O,83.5% (inactive)
5,CN1CCN(c2ccc3nc(-c4[nH]ncc4Nc4ncnc5c4OCCCN5)[nH]c3c2)CC1,-35.2% (active)
6,COC(=O)[C@]12CC[C@@H](C)[C@H](C)[C@@H]1C1=CC[C@@H]3[C@@]4(C)C[C@@H](O)[C@H](O)[C@@](C)(CO)C4=CC[C@@]3(C)[C@]1(C)CC2,-55.5% (active)
7,O=C(NO)c1ccc(Cn2c(=O)n(-c3ccccc3)c(=O)c3ccccc32)cc1,18.7% (inactive)
8,COC(=O)[C@]12CC[C@@H](C)[C@H](C)[C@@H]1C1=CC(=O)[C@@H]3[C@@]4(C)C[C@@H](O)[C@H](O)[C@@]5(C)COC(=C45)C[C@@]3(C)[C@]1(C)CC2,63% (inactive)
9,Cn1cc(-c2csc(-c3cn(CCN)c4ccc(F)cc34)n2)c2cccnc21,54.6% (inactive)
10,CN(C)CCCCC(C(=O)CBr)(c1ccccc1)c1ccccc1,12.1% (inactive)
11,CC/C=C\C[C@H]1CC=C2C(=O)C=C[C@@H]2CC=CCCCC(=O)O[C@@H](CCCCC)CC=C2C(=O)C=C[C@@H]2CC=CCCCC(=O)O[C@@H](CCCCC)CC=C2C(=O)C=C[C@@H]2CC=CCCCC(=O)O[C@@H](CCCCC)CC=C2C(=O)C=C[C@@H]2CC=CCCCC(=O)O1,21.6% [7.9 µM] (inactive)
12,Clc1ccc2c(NCCNc3nc(-c4ccccc4)cc(-c4ccccc4)n3)ccnc2c1,-66.4% (active)
13,Cc1ccc(N(CC(=O)Nc2ccc(S(=O)(=O)N3CCC(N4CCCC4)CC3)cc2)S(=O)(=O)c2ccc(Cl)cc2)cc1,49.2% (inactive)
14,Oc1ccc(Nc2ccccc2)cc1,70.5% (inactive)
15,CCCCCCCCNc1cccc2c1C(=O)c1ccccc1C2=O,103% (inactive)
16,Cc1cc(N(CCCNc2ccnc3cc(Cl)ccc23)Cc2ccco2)nc(N2CCN(C)CC2)n1,57% (inactive)
17,C=C1C(=O)O[C@H]2[C@H]1CC/C(Cn1cc(-c3ccc(OC)cc3)nn1)=C\CC[C@@]1(C)O[C@@H]21,27.4% (inactive)
18,O=c1[nH]c2c3ccncc3cc(-c3cccc(Cl)c3)c2c2cnccc12,-8.25% (active)

row,SMILES,growth
1,O=C1CNCCN1,108% (inactive)
2,COc1ccc(/C=C/C(=O)NCC(C)O)cc1 (stereo not given),104% (inactive)
3,O=C1Nc2ccccc2/C1=C/c1cn(CCCn2c3ccccc3c(=O)c3ccccc32)c2ccccc12,88.1% (inactive)
4,Cc1cc(Cl)nc(N(CCCNc2ccnc3cc(Cl)ccc23)Cc2ccco2)n1,32% (inactive)
5,COc1cc(/C=C/c2cc(/C=C/c3ccc(O)c(OC)c3)n(-c3ccc(Cl)cc3)c(=O)n2)ccc1O,78.3% (inactive)
6,CC1(c2ccccc2)OC1C(=O)O (stereo not given),112% (inactive)
7,COc1cc(/C=C2\C(=O)N(CC(O)COc3cc(O)c4c(=O)cc(-c5ccccc5)oc4c3)c3ccccc32)cc(OC)c1O (stereo not given),78.7% (inactive)
8,COc1ccc2c(c1)c(-c1nc(-c3c[nH]c4ncccc34)cs1)cn2CCN,57.1% (inactive)
9,C=C(C)[C@@H]1CC[C@]2(C(=O)N3CCCNCC3)CC[C@]3(C)[C@H](CC[C@@H]4[C@@]5(C)CCC(=O)C(C)(C)[C@@H]5CC[C@]43C)[C@@H]12,92.3% (inactive)
10,Cc1ccc(NC2CC(=O)N(c3c(C)cc(C)cc3C)C2=O)c(C)c1 (stereo not given),98.6% (inactive)
11,Nc1ccc(Cl)cn1,97.4% (inactive)
12,CCc1nnc(NC(=O)c2ccoc2COc2ccccc2)s1,92.2% (inactive)
13,Nc1c2c(nc3ccc(Br)cc13)CC(c1ccccc1)CC2=O (stereo not given),68.7% (inactive)
14,CC(C)(C)n1cc(-c2ccnc(NCCCNS(=O)(=O)c3ccc(Cl)cc3)c2)c(-c2cccc(F)c2)n1,90% (inactive)
15,COc1cc(/C=N/NC(=S)NNC(=S)NC2CCCCC2)cc(OC)c1OC,86.3% (inactive)
16,COc1ccc2[nH]c(-c3ccc(Cl)cc3)cc(=O)c2c1,98.5% (inactive)
17,Cc1cc(N(CCCNc2ccnc3cc(Cl)ccc23)Cc2ccco2)nc(Cl)n1,54.1% (inactive)
